Structures can show the parent of a compound that is named as a salt. ± gives the standard deviation of the averaged measurements.
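Also: End-point A600 read in BHI broth at 37 °C with 2% DMSO, inhibition computed as (1 − OD with compound plus ceftriaxone ÷ OD with ceftriaxone only) × 100.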

This test concerns Listeria monocytogenes 10403S. Kind of test: growth inhibition relative to ceftriaxone-alone control; higher = stronger potentiation of ceftriaxone growth inhibition. Conditions: 10 µM; ceftriaxone 1 ug/ml; 12 h.
As for `C#Cc1cccc(Nc2ncnc3cc(OCCOC)c(OCCOC)cc23)c1` [Erlotinib HCl], the growth inhibition came out at 18.6 ± 18%.

Regarding `Cc1cccc2c1NC(=O)/C2=N\Nc1ccc(S(N)(=O)=O)cc1`, the growth inhibition is -10.2 ± 7.5%.

Take `Cc1ccc(O)cc1Nc1ccnc2ccc(S(C)(=O)=O)cc12`: the growth inhibition was -11.4 ± 13%.

As for `Nc1nc(N)c2nc(-c3cccc(O)c3)c(-c3cccc(O)c3)nc2n1`, the growth inhibition came to 63 ± 19%.

Consider `C=CC(=O)Nc1ccc2ncnc(Nc3ccc(OCc4cccc(F)c4)c(Cl)c3)c2c1`, for which the growth inhibition came to 17.47 ± 0.16%.

On to `CNC(=O)c1cc(-c2ccc(F)cc2)cc(-c2ccc(S(=O)(=O)N3CCCC3)cc2)c1N`, for which the growth inhibition is -4.95 ± 15%.

Consider `COc1cc(/C=N/Nc2ncnc3[nH]ncc23)ccc1O`, for which the growth inhibition came out at 6.52 ± 10%.

Regarding `COc1cc2ncn(-c3cc(OCc4cccs4)c(C(N)=O)s3)c2cc1OC`, the growth inhibition is -10.4 ± 16%.

Turning to `Cn1cc(C=C2C(=O)Nc3cccnc32)c2ccccc21`, the growth inhibition is -13 ± 19%.

For the molecule `CCc1cnn2c(NCc3ccc[n+]([O-])c3)cc(N3CCCC[C@H]3CCO)nc12`, the growth inhibition was -2.28 ± 10%.

Regarding `COc1cc(N2CCN(C(C)C)CC2)ccc1Nc1nc(Nc2ccc(F)cc2C(=O)NC[C@@H](O)CO)c2cc[nH]c2n1`, the growth inhibition came to 5.09 ± 0.17%.

Take `CN(c1ccc(NC(=O)Nc2ccc(OC(F)(F)F)cc2)cc1)c1ccnc(Nc2cccc(S(N)(=O)=O)c2)n1`: the growth inhibition was -3.28 ± 2%.

On to `COc1cccc(-n2ncc3c(N/N=C/c4ccc(S(C)(=O)=O)cc4)ncnc32)c1`, for which the growth inhibition was -2.76 ± 9.3%.

On to `COc1cc2c(cc1Nc1nc(Nc3ccsc3C(N)=O)c3cc[nH]c3n1)N(C(=O)CN(C)C)CCC2`, for which the growth inhibition is -0.422 ± 3.1%.

As to `CNC(=O)c1ccc(C)c(-n2c(C)cc(OCc3ccc(F)cc3F)c(Br)c2=O)c1`, the growth inhibition is 35.2 ± 11%.

The record behind these values is the supplement of paper PMC5641865, “A screen for kinase inhibitors identifies antimicrobial imidazopyridine aminofurazans as specific inhibitors of the Listeria monocytogenes PASTA kinase PrkA” (The Journal of Biological Chemistry, 2017).
